We go through 8 compounds from PubChem BioAssay (Tox21).

Test [1] can be described thus: qHTS assay to identify small molecule antagonists of the estrogen receptor beta (ER-beta) signaling pathway - cell viability counter screen (AID 1259382).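 Note: HEK293T cells carrying ER-beta-UAS-bla reporter stimulated with estradiol; series mostly up to about 92 µM; nearly all actives have a fitted effect of over 55% in size.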 In short, it runs like this: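 Cytotoxicity counter screen multiplexed with the beta-lactamase antagonist assay: GripTite HEK293T ER-beta-bla cells were treated 16 hr with test chemicals in the presence of 1nM 17-beta-estradiol, and viability was measured by CellTiter-Glo.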
(In general: In qHTS, concentration-response curves come from the screen itself.)

The nature of test [2]: qHTS assay to identify small molecule agonists or antagonists of the thyroid stimulating hormone receptor (TSHR) signaling pathway - wild type cell line counter screen (AID 1259384; calls by dose curve). In short, it runs like this:
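Wild-type HEK293 cells were plated 18 h at 37 C/5% CO2, pin-dosed with compound plus Ro20-1724 medium, held 30 min at room temperature, then given cAMP-d2 and anti-cAMP-cryptate; fluorescence was read after 1 h. Fifteen concentrations, triplicate.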

The target in test [3] is Thyrotropin receptor (Homo sapiens) (UniProt P16473). Nature of the test: qHTS assay to identify small molecule antagonists of the thyroid stimulating hormone receptor (TSHR) signaling pathway (AID 1259385; calls by dose curve; note: nearly all actives have a fitted effect of over 20% in size). In short, it runs like this:
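TSHR-HEK293 cells were plated and held 18 h at 37C/5% CO2, then given compound plus Ro20-1724 and stimulated with TSH at 1.5 ng/mL final. After 30 min at room temperature, cAMP was detected with cAMP-d2/anti-cAMP-cryptate (1 h) by fluorescence.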

The target in test [4] is Progesterone receptor (Homo sapiens) (UniProt P06401). Description: qHTS assay to identify small molecule agonists of the progesterone receptor (PR) signaling pathway (AID 1346784; calls by dose curve; note: nearly all actives have a fitted effect of over 30% in size). In short, it runs like this:
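Agonist qHTS: compounds pinned onto 3,000 PR-UAS-bla HEK 293T cells per well in charcoal-stripped serum medium, 16hr at 37C, then beta-lactamase activity measured by LiveBLAzer FRET fluorescence after 2 hours at room temperature.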

Test [5] has the same target. Description: qHTS assay to identify small molecule antagonists of the progesterone receptor (PR) signaling pathway (AID 1346795; active = well fitted inhibition curve with a large enough effect in the signal ratio in the repeat runs, not every such curve was filed as active; the % refers to the signal ratio). Summed up:
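Antagonist mode with agonist R5020 at 1 nM final and 16 hr incubation at 37C. Reporter was beta-lactamase driven by UAS in HEK293T (PR-UAS-bla), 2% charcoal-stripped serum; signal from LiveBLAzer FRET substrate, 2 hr at room temperature.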

The nature of test [6]: qHTS assay to identify small molecule antagonists of the progesterone receptor (PR) signaling pathway - cell viability counter screen (AID 1346798). Note: series mostly up to about 92 µM; nearly all actives have a fitted effect of over 50% in size. Summed up: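 Cytotoxicity read as CellTiter-Glo luminescence (30 min, room temperature) in the same wells as the beta-lactamase readout. HEK293T PR-UAS-bla cells in charcoal-stripped 2% FBS received compound and R5020, then 16 h at 37C, 5% CO2.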

A short description of test [7]: qHTS assay to identify small molecule agonists of the progesterone receptor (PR) signaling pathway - cell viability counter screen (AID 1346799; calls by dose curve; note: nearly all actives have a fitted effect of over 45% in size). In short, it runs like this: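 Cytotoxicity measured by CellTiter-Glo luminescence (30 min, RT) in the same wells as the PR beta-lactamase agonist read. Those HEK293T cells had 16 h compound treatment at 37 C in 2% charcoal-stripped FBS medium.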

A short description of test [8]: qHTS assay to identify small molecule antagonists of the TGF-beta/Smad signaling pathway - cell viability counter screen (AID 1346824). Note: nearly all actives have a fitted effect of over 50% in size. Summed up:
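SBE-bla HEK 293T cells were plated overnight at 37 C, then given compounds in DMSO plus TGF-beta1 (added as 0.25 ng/mL solution) for 5 hr. After the bla read, CellTiter-Glo was added to the same wells and luminescence read after 30 min at room temperature.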

Test [9] is described as follows: qHTS assay to identify small molecule agonists of the TGF-beta/Smad signaling pathway - cell viability counter screen (AID 1346829). Note: top concentration of the series differs between compounds; nearly all actives have a fitted effect of over 45% in size. Summed up:
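HEK 293T SBE-bla line, 5 hr compound exposure at 37 C, multiplexed CellTiter-Glo viability read by luminescence.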

Test [10] is described as follows: qHTS assay to identify small molecule agonists of the TGF-beta/Smad signaling pathway (AID 1346859; active = well fitted activation curve with a large enough effect in the signal ratio in the repeat runs, not every such curve was filed as active; the % refers to the signal ratio; note: series mostly up to about 77 µM). In short, it runs like this: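 Fluorescence (ex 405 nm; em 460 and 530 nm) was read 2 h after LiveBLAzer FRET substrate at RT. The preceding compound treatment of overnight-plated SBE-bla HEK293T cells lasted 5 h at 37 C.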
The nature of test [11]: Caspase-3/7 induction in HepG2 cells by small molecules, qHTS assay (AID 1346978). Note: nearly all actives have a fitted effect of over 15% in size. Summed up: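 Wild-type HepG2 cells (2,000/well) were settled 5 h at 37 C, 5% CO2, then exposed to compounds in DMSO for 17 h. Caspase-3/7 activity was read by luminescence 30 min after adding Caspase-Glo 3/7 reagent at room temperature.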
Test [12] is described as follows: Caspase-3/7 induction in CHO-K1 cells by small molecules, qHTS assay (AID 1346980). Note: nearly all actives have a fitted effect of over 15% in size. In short, it runs like this:
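Wild-type cells were seeded at 1,500 per well and settled 5 hr at 37 C, 5% CO2, then exposed to DMSO-dissolved compounds for 17 hr. Caspase-Glo 3/7 reagent was added, and luminescence was read after 30min at room temperature.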

Test [13] is described as follows: qHTS assay to identify small molecule agonists of the estrogen receptor alpha (ER-alpha) signaling pathway in the presence of an antagonist - cell viability counter screen (AID 1259386).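 Note: series mostly up to about 92 µM; cells exposed to compounds for 22 h at 37 °C before the viability read; nearly all actives have a fitted effect of over 30% in size.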 Summed up:
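Cytotoxicity was measured in parallel with the ERE-luciferase agonist screen, in the same wells. The cells were VM7Luc4E2, which endogenously express ER-alpha, and treatment was with compounds plus 10.0nM ICI-182,780 for 22hr.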

In test [14] the target is Thyrotropin-releasing hormone receptor (Homo sapiens) (UniProt P34981). Description: qHTS assay to identify small molecule antagonists of the thyrotropin-releasing hormone receptor (TRHR) signaling pathway (AID 1346877; active = well fitted inhibition curve with a large enough effect in the repeat runs, not every such curve was filed as active; note: series mostly up to about 51 µM). In short, it runs like this: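 Antagonism is measured as suppression of the calcium response to 1 nM TRH in TRHR-HEK293 cells that have been dye-loaded for 2 h at 37 °C after overnight plating. Each compound is tested at 15 concentrations in triplicate.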
Thyrotropin-releasing hormone receptor (Homo sapiens), sequence (P34981 whole entry, looked up): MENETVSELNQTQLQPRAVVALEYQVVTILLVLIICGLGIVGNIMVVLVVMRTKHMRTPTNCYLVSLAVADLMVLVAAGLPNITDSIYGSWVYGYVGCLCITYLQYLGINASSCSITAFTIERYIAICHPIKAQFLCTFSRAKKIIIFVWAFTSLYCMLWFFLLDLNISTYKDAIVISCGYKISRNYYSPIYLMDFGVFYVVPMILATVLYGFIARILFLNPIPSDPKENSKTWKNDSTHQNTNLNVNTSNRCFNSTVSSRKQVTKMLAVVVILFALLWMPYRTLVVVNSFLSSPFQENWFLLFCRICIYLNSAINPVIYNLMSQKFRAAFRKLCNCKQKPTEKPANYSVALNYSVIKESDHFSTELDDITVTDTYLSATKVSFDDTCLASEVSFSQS

Test [15] is described as follows: Human pregnane X receptor (PXR) small molecule agonists, qHTS cell viability counter screen (AID 1346977). Note: nearly all actives have a fitted effect of over 50% in size. In short, it runs like this: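 Same-well viability read: CellTiter-Fluor added after 23 hr compound exposure, fluorescence measured 1 hr later. Cells were PXR-Luc HepG2 seeded at 2,000/well in 5% charcoal-stripped FBS medium, rested 5 hr before dosing at 37 C.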

The nature of test [16]: Caspase-3/7 induction in CHO-K1 cells by small molecules, qHTS cell viability counter screen (AID 1346979). Note: nearly all actives have a fitted effect of over 35% in size. Note: potency is the fitted concentration of half-maximal effect. Summed up:
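Cytotoxicity counter screen: CellTiter-Fluor added to compound-treated wild-type CHO-K1 cells at 16 h (37C, 5% CO2), fluorescence measured 1 h later; same wells as caspase-3/7 measurement.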

Test [17] in a line: Caspase-3/7 induction in HepG2 cells by small molecules, qHTS cell viability counter screen (AID 1346981). Note: series mostly up to about 92 µM; nearly all actives have a fitted effect of over 30% in size. Summed up: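 Cell viability is measured as a cytotoxicity counter screen alongside the Caspase-Glo 3/7 readout in identical wells. Wild-type HepG2 cells are treated with test compounds for 16 hr at 37 C before CellTiter-Fluor addition and a 1-hr incubation.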
Test [18] addresses Thyrotropin-releasing hormone receptor (Homo sapiens) (UniProt P34981). Description: qHTS assay to identify small molecule agonists of the thyrotropin-releasing hormone receptor (TRHR) signaling pathway (AID 1346891; calls by dose curve; note: series mostly up to about 58 µM). Summed up: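 Agonist-mode intracellular calcium readout: kinetic fluorescence over 3 min at 1 s intervals after compound addition to TRHR-HEK293 cells (18 h seeded, 2 h dye-loaded at 37 C). Fifteen concentrations, triplicates.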

A number with no mark means an inactive call. Records with an inconclusive call do not appear. Active and inactive are the calls of the source. Unless noted, calls come from the whole dose curve; as a rule, active = well fitted curve in the direction sought with a large enough effect in the repeat runs; inconclusive = weak or mixed curves; inactive = no such curve, though single readings can be large; an effect the other way counts as inactive or inconclusive. Positions of bridges follow the written chain, without caps; N, C: chain ends. Non-standard residues stand in square brackets, D forms with d. Residues, ends and D or L forms follow the SMILES beside them. hArg = N=C(N)NCCCC[C@H](N)C(=O)O; Mpa = O=C(O)CCS
% is set by controls: 0 for no effect and ±100 for the full control effect.

Progesterone receptor (Homo sapiens), sequence (P06401 whole entry, looked up): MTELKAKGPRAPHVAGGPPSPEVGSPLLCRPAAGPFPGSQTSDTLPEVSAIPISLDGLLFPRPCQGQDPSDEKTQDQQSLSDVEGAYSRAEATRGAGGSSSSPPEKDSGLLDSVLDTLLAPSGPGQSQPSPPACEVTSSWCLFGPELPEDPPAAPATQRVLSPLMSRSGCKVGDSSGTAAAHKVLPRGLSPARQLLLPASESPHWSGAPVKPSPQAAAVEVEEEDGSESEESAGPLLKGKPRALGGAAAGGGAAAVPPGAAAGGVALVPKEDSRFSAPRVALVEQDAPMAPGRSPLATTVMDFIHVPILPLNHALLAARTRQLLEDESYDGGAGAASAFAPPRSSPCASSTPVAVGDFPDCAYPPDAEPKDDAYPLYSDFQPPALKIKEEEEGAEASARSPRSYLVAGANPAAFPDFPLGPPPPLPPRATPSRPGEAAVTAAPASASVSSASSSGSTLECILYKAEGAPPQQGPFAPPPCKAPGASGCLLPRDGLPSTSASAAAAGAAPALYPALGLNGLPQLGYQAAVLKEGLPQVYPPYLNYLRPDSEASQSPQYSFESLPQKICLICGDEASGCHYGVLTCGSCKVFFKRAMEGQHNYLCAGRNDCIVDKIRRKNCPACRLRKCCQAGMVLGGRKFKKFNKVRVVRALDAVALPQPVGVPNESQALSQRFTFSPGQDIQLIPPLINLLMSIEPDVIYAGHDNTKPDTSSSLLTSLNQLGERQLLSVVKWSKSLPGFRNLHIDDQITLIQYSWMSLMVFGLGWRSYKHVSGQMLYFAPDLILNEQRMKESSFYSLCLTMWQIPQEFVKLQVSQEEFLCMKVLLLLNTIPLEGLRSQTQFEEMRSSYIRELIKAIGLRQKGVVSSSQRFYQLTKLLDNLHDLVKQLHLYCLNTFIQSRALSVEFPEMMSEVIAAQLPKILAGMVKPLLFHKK
Thyrotropin receptor (Homo sapiens), sequence (P16473 whole entry, looked up): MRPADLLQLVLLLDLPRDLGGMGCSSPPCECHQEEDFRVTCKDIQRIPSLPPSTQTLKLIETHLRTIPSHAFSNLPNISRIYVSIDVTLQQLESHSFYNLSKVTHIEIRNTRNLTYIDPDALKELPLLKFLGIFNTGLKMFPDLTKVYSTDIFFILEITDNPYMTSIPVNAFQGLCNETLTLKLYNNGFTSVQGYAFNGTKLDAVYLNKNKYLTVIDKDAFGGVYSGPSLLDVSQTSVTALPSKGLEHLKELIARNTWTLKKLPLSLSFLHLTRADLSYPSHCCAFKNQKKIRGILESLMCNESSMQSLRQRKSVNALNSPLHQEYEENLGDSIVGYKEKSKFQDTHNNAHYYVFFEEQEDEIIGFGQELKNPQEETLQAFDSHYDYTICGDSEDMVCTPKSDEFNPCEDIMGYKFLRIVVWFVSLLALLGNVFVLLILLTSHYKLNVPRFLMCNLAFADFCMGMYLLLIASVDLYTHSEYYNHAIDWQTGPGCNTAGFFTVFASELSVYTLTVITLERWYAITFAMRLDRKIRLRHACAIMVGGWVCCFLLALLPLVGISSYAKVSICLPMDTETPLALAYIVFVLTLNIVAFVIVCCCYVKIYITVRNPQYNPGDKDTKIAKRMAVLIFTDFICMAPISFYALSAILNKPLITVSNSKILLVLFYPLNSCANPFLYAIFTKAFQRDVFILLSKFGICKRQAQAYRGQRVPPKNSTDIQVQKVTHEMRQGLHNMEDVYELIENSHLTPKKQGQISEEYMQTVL

As for `O=S(=O)(O)c1ccc2c(N=Nc3ccc(S(=O)(=O)O)c4ccccc34)c(O)c(S(=O)(=O)O)cc2c1`, the activity change, negative = cytotoxicity is -3.29% [at 8.39 µM] in test [1], 12.1% [at 8.39 µM] in test [6], 18.6% [at 8.39 µM] in test [7] and 12.6% [at 6.97 µM] in test [9]. Also, the cAMP activity change in [2] is -0.796% [at 8.39 µM]. Moreover, the activity change, negative = inhibition in test [3] is -3.96% [at 8.39 µM]; in [5], -1.68% [at 8.39 µM]. For the same compound, the values for the activation in test [4] and in [10] were 2.07% [at 8.39 µM] and 0.897% [at 6.97 µM], respectively. In addition, the viability change, negative = cytotoxic in [8] is 5.53% [at 6.97 µM]. For the same compound, the caspase activation in [11] was -0.326% [at 8.39 µM]. Besides, the caspase-3/7 activation in test [12] was -0.308% [at 8.39 µM].

As for `NC(=O)[C@@H]1CSSCCC(=O)N[C@@H](CCCCN=C(N)N)C(=O)NCC(=O)N[C@@H](CC(=O)O)C(=O)N[C@@H](Cc2c[nH]c3ccccc23)C(=O)N2CCC[C@H]2C(=O)N1` ([Mpa][hArg]GDWPC-NH2; disulfide 1-7), the compound was called inactive in test [1], in [2], in [3], in [13], in test [6] and in [7]. In addition, the result in test [8], in test [9], in [10], in test [14], in test [15] and in test [11] was inactive. Besides, the compound was called inactive in test [12] and in test [17]. Besides, the Potency result in test [4] and in test [5] was “inactive” throughout. In addition, in test [16], the Potency is 10.6 µM (active).

As for `C=C(C)[C@@H]1CC=C(C)C(=O)C1`, the call in test [1], in [2], in test [3], in test [13], in test [6] and in test [7] was inactive. Besides, the compound was called inactive in test [8], in test [9], in test [15], in [11], in test [12] and in test [17].

Regarding `CNCCS(=O)(=O)O`, the outcome in [1], in [2], in [3], in [13], in [6] and in test [7] was inactive. The compound was classed as inactive in test [8], in test [9], in test [10], in [14], in test [18] and in test [15]. The result in [11], in test [12] and in [17] was inactive. In addition, the Potency result in test [4] was “inactive”.

`CCCCSCCCC`: the call in test [1], in test [2], in [3], in test [13], in test [6] and in test [7] was inactive. Moreover, the compound was called inactive in [8], in test [9], in test [10], in [14], in test [18] and in test [15]. Besides, the result in [11], in test [12] and in test [17] was inactive. For the same compound, the Potency result in test [5] and in test [16] was “inactive” each time.

For the compound `O=Cc1cc2ccccc2o1`, the compound was called inactive in test [1], in test [2], in [3], in [13], in test [6] and in [7]. Moreover, the result in test [8], in test [9], in test [10], in [14], in test [18] and in [15] was inactive. In addition, the outcome in [11] and in test [12] was inactive. The Potency entry in test [5] and in [16] was “inactive” throughout.

Take `COc1c2occc2c(OC)c2c(=O)cc(C)oc12`: the result in [1], in test [2], in [3], in test [13], in test [6] and in test [7] was inactive. Besides, the compound was classed as inactive in [8], in test [9], in test [10], in test [15], in [11] and in [12]. For the same compound, the call in [17] was inactive. In addition, the Potency entry in test [4] was “inactive”.

Take `CCOC(CN1CCN(CC(C)C(=O)c2ccccc2)CC1)c1ccccc1` (stereo not given): the activity change, negative = cytotoxicity in test [1] was -10.1% [at 19 µM]; in [13], -9.47% [at 19 µM]; in [6] it was 27.5% [at 18.9 µM]; in test [7], 2.31% [at 19 µM]; in test [9], -11.2% [at 15.8 µM]; in test [15], -0.628% [at 19 µM]. In addition, the activity change, negative = cytotoxicity was 0.23% [at 19 µM] in test [16] and -1.17% [at 19 µM] in test [17]. For the same compound, the cAMP activity change in [2] is 5.14% [at 18.9 µM]. For the same compound, the activity change, negative = inhibition in test [3] was 0.0091% [at 19 µM]. In addition, the activation in test [4] was 0.845% [at 19 µM]; in [10], -2.36% [at 15.8 µM]. Besides, in test [8], the viability change, negative = cytotoxic was -0.107% [at 15.8 µM]. The activity, negative = inhibition in test [14] is -3.1% [at 10.5 µM]. The caspase activation in test [11] was 0.292% [at 19 µM]. Moreover, the caspase-3/7 activation in [12] is 0.336% [at 19 µM].
